Bioassay records: PubChem, several laboratories
This is a sample that favours compounds with a hit; in the whole collection about 2.2% have one here.
HSP90 refold inh = HSP90 refolding inhibition in rabbit reticulocyte lysate; luciferase refolding luminescence, 3 h; inhibition, % at 5.6 µM; hit rate 0.91% among 290,000; AID 1789;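 active = inhibition above the screen-wide mean plus 3 SD, computed separately per campaign, cut at about 16% in these data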;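 note: 0% = DMSO wells and 100% = 60 µM geldanamycin wells; inhibitors lower the luminescence because luciferase stays unfolded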
TROY signal inh = blocks TROY-dependent signaling in reporter cells; hit rate 0.98% among 360,000; AID 1347056; inhibition, % at 10 µM; Q293 LMP1-TROYcd NF-kB luciferase reporter, 4 h;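 active = compounds whose plate-normalised and pattern-corrected inhibition of the luciferase reporter signal at the single screening dose is 50% or more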
TWEAK-Fn14 inh = TWEAK-Fn14 signaling inhibition; AID 1159606; TWEAK-stimulated Fn14 reporter cells, luciferase luminescence, 8 h; inhibition, % at 10 µM; hit rate 2% among 360,000; in the data active = inhibition above about 50%
LGR2 antag = inhibitors of bursicon-induced Drosophila LGR2 receptor cAMP signaling | HEK293 LGR2, CRE-luciferase, bursicon-stimulated, 4 h | hit rate 0.35% among 380,000 | inhibition, % at 9.99 µM | AID 720647;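 active = drop in luminescence signal, shown as inhibition above about 50% in the replicate tests, limit read from the data, passing the limit was not always enough; inconclusive = probably only some replicates passing the limit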;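 note: agonist challenge used bursicon conditioned medium at about half maximal strength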
* hit, by the source's call; ? = inconclusive; . = not tested or not shown.

SMILES	HSP90 refold inh	TROY signal inh	TWEAK-Fn14 inh	LGR2 antag
CCCN1CN(CCc2ccccc2)CNC1=S	4	-11	104*	2
Cc1ccc(NC(=O)CSc2nn(-c3ccccc3)c(=S)s2)cc1S(=O)(=O)N(C)C	2	49	79*	23
O=C(C1COc2ccccc2O1)N1CCN(Cc2ccc(Br)cc2F)CC1 (stereo unspecified)	4	15	64*	5
CC1(C)C[C@H]2C3=CCC4[C@@]5(C)CC[C@H](O[C@@H]6O[C@H](C(=O)O)[C@@H](O)[C@H](O)[C@H]6O)[C@@](C)(CO)C5CC[C@@]4(C)[C@]3(C)C[C@H](O)[C@@]2(CO)[C@@H](O)[C@@H]1O (stereo partly specified)	.	57*	5	-5
COc1ccc(C(=O)NCC(=O)Nc2ccccc2)cc1OC	-6	.	59*	.
COc1ccccc1CNC(=O)C[C@H]1CC[C@H]2[C@@H](COC[C@@H](O)CN2C(=O)Nc2ccc(Cl)cc2)O1	.	.	.	-2
Cc1ccc2nc(N/N=C\c3ccc([N+](=O)[O-])o3)nc(-c3ccccc3)c2c1	0	-5	67*	.
C[C@@H]1CN([C@@H](C)CO)C(=O)c2cccc(NC(=O)c3ccncc3)c2O[C@@H]1CN(C)C(=O)Nc1ccccc1	.	.	.	3
Cn1c(=O)c(/C=C/c2ccccc2)nc2ccccc21	1	-46	-6	-17
O=C(NNC(=S)Nc1cccc(C(F)(F)F)c1)c1ccccc1Cl	-6	-20	-2	-7
Cc1noc(C)c1NC(=O)Nc1ccc2c(c1)C(=O)N([C@@H](C)CO)C[C@@H](C)[C@H](CN(C)S(=O)(=O)c1cn(C)cn1)OCCCC[C@@H](C)O2	.	.	.	16
C[C@@H]1CCCCO[C@H](CN(C)C(=O)C2CCCCC2)[C@H](C)CN([C@H](C)CO)C(=O)c2cc(NC(=O)CCC(F)(F)F)ccc2O1	.	.	.	6
CCC(C)NS(=O)(=O)c1ccc(S(=O)(=O)N(CCc2ccc(OC)c(OC)c2)Cc2cccs2)cc1 (stereo unspecified)	2	31	55*	20
C[C@H]1CN([C@@H](C)CO)C(=O)c2ccccc2-c2ccccc2CO[C@H]1CN(C)C(=O)CCC(F)(F)F	.	.	.	10
Nc1ccccc1C#CC(=O)c1ccccc1	-1	50	95*	28
O=C(c1ccc(CSc2nc3ccncc3[nH]2)cc1)N1CCN(c2cccc(Cl)c2)CC1	-2	54*	61*	65*
O=C(CSc1nnc2scc(-c3ccccc3)n12)Nc1nsc(-c2ccc(Cl)cc2)n1	0	28	54*	.
COc1ccc(CN(C)C[C@H]2OCc3cn(nn3)CCCC(=O)N([C@@H](C)CO)C[C@H]2C)cc1	.	.	.	-1
COc1ccc(NS(=O)(=O)c2ccc3nc(COc4cccc5ccccc45)[nH]c3c2)cc1	1	38	59*	-79
Cc1noc(C)c1S(=O)(=O)Nc1ccc2c(c1)C(=O)N([C@H](C)CO)C[C@H](C)[C@H](CN(C)S(=O)(=O)c1ccccc1)OCCCC[C@H](C)O2	.	.	.	-2
CC(OC(=O)C1CCCCC1)c1nc2ccccc2[nH]1 (stereo unspecified)	-1	-7	59*	4
C[C@H](CO)N1C[C@H](C)[C@H](CN(C)C(=O)Nc2ccc(F)cc2)Oc2ccc(NC(=O)Cc3ccccc3)cc2C1=O	.	.	.	6
Cc1cc(C(=O)COC(=O)c2ccc[nH]c2=O)c(C)n1-c1ccc(F)cc1	4	70*	64*	25
Cc1ccc(/C=C2\SC(=S)N(CCCC(=O)Nc3ccccc3C(=O)O)C2=O)cc1	15	83*	84*	16
CC(=O)c1c(C)[nH]c(C(=O)OCC(=O)Nc2ccc(Cl)cc2[N+](=O)[O-])c1C	1	44	64*	-1
SMILES	HSP90 refold inh	TROY signal inh	TWEAK-Fn14 inh	LGR2 antag
CN(C)C(=O)c1cccc(-c2ccc([C@@H]3[C@@H](C#N)N(C(=O)C4CCCCC4)[C@H]3CO)cc2)c1	.	.	.	-14
O=C(NCC[C@@H]1CC[C@@H](NC(=O)C2CCOCC2)[C@H](CO)O1)c1ccc(F)cc1	.	.	.	19
C=C(C)C(=O)Oc1ccc(N=Nc2ccc(C)cc2)ccc1=O	.	-35	59*	-28
COc1cc(OC)cc(C(=O)NNC(=O)c2ccc3ccccc3n2)c1	.	57*	37	-10
CCCCNc1ncnc2c1cnn2-c1ccc(Cl)cc1	-8	-36	38	-23
Nc1nc(-c2ccc(C(=O)O)cc2)cs1	2	-11	-11	.
COc1cc(-c2cnc3c(NC=O)cc(-c4ccc(N5CCN(C)CC5)cc4)cn23)cc(OC)c1OC	.	44	-3	-21
C[C@H](CO)N1C[C@H](C)[C@H](CN(C)C(=O)Cc2ccccc2)Oc2cc(-c3ccccc3)ccc2S1(=O)=O	.	.	.	-2
O=C(Nc1ccc(-c2nc3ccccc3[nH]2)cc1)C1CCCO1 (stereo unspecified)	16	33	73*	?
N#Cc1c(N)nc(SCC(=O)C23CC4CC(CC(C4)C2)C3)c(C#N)c1-c1ccc(Cl)cc1	3	-15	-44	17
COc1ccc(C(=O)OCC(=O)NCc2ccco2)cc1OC	2	6	-2	.
Cc1ccc(-c2nc(-c3ccccc3)no2)cc1	-2	47	62*	.
Cc1ccc(C)c(N2CCN(C(=O)Cn3cccc3)CC2)c1	1	12	5	9
C[C@H]1CN([C@@H](C)CO)C(=O)c2cc(NC(=O)NC3CCCCC3)ccc2O[C@H]1CN(C)Cc1ccccc1	.	.	.	9
c1ccc(Cn2ncc3c(N4CCN(c5ccccc5)CC4)ncnc32)cc1	.	72*	64*	66*
CCOc1cccc(/C=N/NC(=O)c2ccc3c(c2)OCCO3)c1O	-3	-26	-21	2
Cc1ccc(-c2nc3cc(NC(=O)C(C)C)ccc3o2)cc1	4	53*	61*	.
C[C@@H]1CCCCO[C@H](CN(C)CC2CCCCC2)[C@H](C)CN([C@@H](C)CO)C(=O)c2cc(NC(=O)Cc3ccccc3)ccc2O1	.	.	.	-23
O=C1CCCc2nc3c(cc21)C(O)Oc1ccccc1-3 (stereo unspecified)	-2	17	18	11
CN1CCN(C(=O)C[C@@H]2CC[C@H]3[C@@H](COC[C@H](O)CN3C(=O)Nc3ccc(Cl)cc3)O2)CC1	.	.	.	-14
COc1ccc(S(=O)(=O)N[C@@H]2CC[C@H](CCn3cc(-c4ccccc4F)nn3)O[C@@H]2CO)cc1	.	.	.	10
CCC(C)C(=O)Nc1nc(C)c(-c2csc(Nc3ccccc3OC)n2)s1 (stereo unspecified)	3	-24	-2	-10
O=C(C[C@H]1CC[C@H]2[C@@H](COC[C@@H](O)CN2S(=O)(=O)c2ccc(Cl)cc2)O1)NCCN1CCCC1	.	.	.	9
COCC(=O)N(C)C[C@@H]1Oc2cc(C#CCC(C)C)ccc2S(=O)(=O)N([C@H](C)CO)C[C@H]1C	.	.	.	11
S=C(Nc1ccccc1)Nc1ccc(Cl)cc1Cl	-2	-14	-36	.
SMILES	HSP90 refold inh	TROY signal inh	TWEAK-Fn14 inh	LGR2 antag
C[C@H](O)C#Cc1cnc2c(c1)C(=O)N([C@H](C)CO)C[C@@H](C)[C@H](CN(C)C(=O)Cc1ccncc1)O2	.	.	.	11
COc1ccc2ccc3c(c2c1)N=CC1(O3)N(C)c2ccccc2C1(C)C (stereo unspecified)	1	48	17	.
COc1ccc(-c2cc(N)n(S(=O)(=O)c3c(F)c(F)c(F)c(F)c3F)n2)cc1OC	-2	9	51*	-15
COc1ccc(S(=O)(=O)Nc2ccc(O)c(Sc3ncn[nH]3)c2)cc1	2	0	8	.
Cc1ccc(S(=O)(=O)Nc2ccc3c(c2)C(=O)N([C@@H](C)CO)C[C@@H](C)[C@H](CN(C)C(=O)Nc2c(C)noc2C)O3)cc1	.	.	.	1
COc1ccc(-c2nn(-c3ccccc3)cc2/C=N/NC(=O)c2ccc3c(c2)OCO3)cc1	-2	.	.	.
